# Legend:
# Test in all cases: DAPPL (digital affinity profiling via proximity ligation, sequencing); 10 mM Tris-HCl pH 7.5, 50 mM NaCl, 1 mM DTT, 4% glycerol, room temperature, 30 min; GST-TFs on glutathione beads, 16-mer random dsDNA library, 0.1% formaldehyde crosslink after washing; high values mean tight binding
# FLI1 = target: T1, FLI1 (Homo sapiens, UniProt Q01543 1-452); details: protein: recombinant; tags: N-terminal GST; dsDNA, one strand shown
# T1 sequence: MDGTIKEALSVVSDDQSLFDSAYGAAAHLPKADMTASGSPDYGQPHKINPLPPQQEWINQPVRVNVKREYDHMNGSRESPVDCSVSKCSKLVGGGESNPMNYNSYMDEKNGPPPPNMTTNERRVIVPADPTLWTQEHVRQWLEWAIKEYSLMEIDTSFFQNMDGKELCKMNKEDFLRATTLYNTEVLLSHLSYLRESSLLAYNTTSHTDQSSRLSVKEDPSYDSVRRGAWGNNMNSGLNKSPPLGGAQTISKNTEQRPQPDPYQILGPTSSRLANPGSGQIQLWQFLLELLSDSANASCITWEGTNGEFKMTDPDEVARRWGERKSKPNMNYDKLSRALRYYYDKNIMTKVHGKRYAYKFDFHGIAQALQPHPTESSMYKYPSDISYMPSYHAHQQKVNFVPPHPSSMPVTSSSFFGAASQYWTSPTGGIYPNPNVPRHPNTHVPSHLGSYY
# Method in brief: (§1)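 After expression in yeast as GST fusions, human transcription factors were bound to glutathione beads, DNA-barcoded and mixed with a tag-only sample. The pools were incubated with 200 nmole of a 16-mer random double-stranded DNA library in Tris/NaCl/DTT/glycerol buffer (30 min, room temperature), washed and crosslinked with 0.1% formaldehyde. Proximity ligation with BsaI/T4 ligase ran for 1 h at 37 °C, before PCR amplification and sequencing on an Illumina NextSeq500. Binding signal is a hexamer's read frequency for a factor divided by its frequency for the tag-only sample.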
# ELK1 = target: T2, ELK1 (Homo sapiens, UniProt P19419 1-428); details: protein: recombinant; tags: N-terminal GST; dsDNA, one strand shown
# T2 sequence: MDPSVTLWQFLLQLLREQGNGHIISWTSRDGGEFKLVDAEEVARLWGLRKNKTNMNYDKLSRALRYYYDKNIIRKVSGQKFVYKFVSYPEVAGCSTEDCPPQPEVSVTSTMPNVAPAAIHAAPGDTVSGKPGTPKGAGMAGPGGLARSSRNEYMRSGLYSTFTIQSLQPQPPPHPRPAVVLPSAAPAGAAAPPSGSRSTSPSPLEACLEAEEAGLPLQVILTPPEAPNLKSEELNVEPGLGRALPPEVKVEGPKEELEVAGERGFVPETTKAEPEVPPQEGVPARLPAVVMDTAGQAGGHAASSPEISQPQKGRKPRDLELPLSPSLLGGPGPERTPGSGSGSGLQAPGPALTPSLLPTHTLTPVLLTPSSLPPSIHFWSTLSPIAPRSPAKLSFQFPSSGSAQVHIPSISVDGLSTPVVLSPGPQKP
# Method in brief: as §1
# GABPA = target: T3, GABPA (Homo sapiens, UniProt Q06546 1-454); details: protein: recombinant; tags: N-terminal GST; dsDNA, one strand shown
# T3 sequence: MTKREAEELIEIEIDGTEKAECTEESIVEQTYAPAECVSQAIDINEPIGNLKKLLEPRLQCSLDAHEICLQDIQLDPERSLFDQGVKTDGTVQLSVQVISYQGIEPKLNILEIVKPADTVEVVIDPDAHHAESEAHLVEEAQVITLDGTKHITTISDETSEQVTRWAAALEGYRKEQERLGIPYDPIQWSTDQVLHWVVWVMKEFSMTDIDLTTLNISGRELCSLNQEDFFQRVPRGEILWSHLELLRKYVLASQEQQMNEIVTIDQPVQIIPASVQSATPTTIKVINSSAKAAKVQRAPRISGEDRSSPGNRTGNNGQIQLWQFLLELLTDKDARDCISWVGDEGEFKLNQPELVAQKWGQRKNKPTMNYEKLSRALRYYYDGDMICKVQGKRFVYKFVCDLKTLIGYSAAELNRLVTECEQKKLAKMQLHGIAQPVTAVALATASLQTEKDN
# Method in brief: as §1
# ERG = target: T4, ERG (Homo sapiens, UniProt P11308 1-479); details: protein: recombinant; tags: N-terminal GST; dsDNA, one strand shown
# T4 sequence: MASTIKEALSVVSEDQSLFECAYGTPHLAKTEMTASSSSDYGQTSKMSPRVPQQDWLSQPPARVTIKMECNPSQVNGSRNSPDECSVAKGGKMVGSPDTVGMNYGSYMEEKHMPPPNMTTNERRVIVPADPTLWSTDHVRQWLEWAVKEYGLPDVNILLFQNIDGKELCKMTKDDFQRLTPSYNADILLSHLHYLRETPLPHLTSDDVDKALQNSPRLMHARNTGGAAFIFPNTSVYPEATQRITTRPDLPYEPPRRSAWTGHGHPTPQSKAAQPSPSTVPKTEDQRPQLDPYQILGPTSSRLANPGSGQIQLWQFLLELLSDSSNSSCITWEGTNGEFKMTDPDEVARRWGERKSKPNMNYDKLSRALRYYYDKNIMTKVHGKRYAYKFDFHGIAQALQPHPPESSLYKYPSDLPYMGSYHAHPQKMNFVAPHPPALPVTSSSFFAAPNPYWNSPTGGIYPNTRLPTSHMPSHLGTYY
# Method in brief: as §1
# ELF1 = ELF1 (Homo sapiens, UniProt P32519 1-619); details: protein: recombinant; tags: N-terminal GST; dsDNA, one strand shown
# Sequence of ELF1 (P32519 whole entry): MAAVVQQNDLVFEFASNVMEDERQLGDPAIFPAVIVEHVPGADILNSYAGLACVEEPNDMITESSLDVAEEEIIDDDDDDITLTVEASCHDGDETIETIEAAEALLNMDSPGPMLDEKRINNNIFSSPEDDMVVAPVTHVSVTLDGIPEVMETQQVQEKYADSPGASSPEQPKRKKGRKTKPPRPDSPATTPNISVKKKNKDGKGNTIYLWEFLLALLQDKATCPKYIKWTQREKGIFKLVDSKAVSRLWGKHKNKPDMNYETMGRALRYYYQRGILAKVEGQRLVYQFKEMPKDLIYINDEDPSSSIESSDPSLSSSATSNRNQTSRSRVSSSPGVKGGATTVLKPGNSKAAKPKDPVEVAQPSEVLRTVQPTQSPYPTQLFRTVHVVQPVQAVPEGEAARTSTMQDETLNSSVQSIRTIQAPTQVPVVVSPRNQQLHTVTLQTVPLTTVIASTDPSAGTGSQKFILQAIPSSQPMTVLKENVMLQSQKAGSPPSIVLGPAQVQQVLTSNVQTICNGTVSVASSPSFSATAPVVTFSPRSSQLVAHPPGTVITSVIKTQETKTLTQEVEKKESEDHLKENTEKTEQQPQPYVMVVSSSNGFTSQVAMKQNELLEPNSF
# Method in brief: as §1
# EHF = target: T5, EHF (Homo sapiens, UniProt Q9NZC4 1-300); details: protein: recombinant; tags: N-terminal GST; dsDNA, one strand shown
# T5 sequence: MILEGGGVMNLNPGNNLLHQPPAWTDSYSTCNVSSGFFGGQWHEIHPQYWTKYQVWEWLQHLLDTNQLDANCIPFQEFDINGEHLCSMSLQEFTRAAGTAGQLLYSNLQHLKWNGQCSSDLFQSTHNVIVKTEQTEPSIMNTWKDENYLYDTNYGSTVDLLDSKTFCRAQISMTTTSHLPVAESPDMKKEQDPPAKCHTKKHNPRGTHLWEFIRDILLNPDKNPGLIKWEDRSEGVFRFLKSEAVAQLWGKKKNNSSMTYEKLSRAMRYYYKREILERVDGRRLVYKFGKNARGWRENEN
# Method in brief: as §1
# SPI1 = SPI1 (Homo sapiens, UniProt P17947 1-270); details: protein: recombinant; tags: N-terminal GST; dsDNA, one strand shown
# Method in brief: as §1
# SPIB = SPIB (Homo sapiens, UniProt Q01892 1-262); details: protein: recombinant; tags: N-terminal GST; dsDNA, one strand shown
# Sequence of SPIB (Q01892 whole entry): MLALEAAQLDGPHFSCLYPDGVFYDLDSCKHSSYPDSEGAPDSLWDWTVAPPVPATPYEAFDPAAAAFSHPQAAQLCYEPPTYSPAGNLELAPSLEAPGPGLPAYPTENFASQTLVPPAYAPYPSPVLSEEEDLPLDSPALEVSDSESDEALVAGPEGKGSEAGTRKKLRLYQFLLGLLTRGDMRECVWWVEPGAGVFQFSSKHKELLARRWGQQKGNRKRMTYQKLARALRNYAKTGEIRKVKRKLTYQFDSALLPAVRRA
# Method in brief: as §1
# ELK3 = target: T6, ELK3 (Homo sapiens, UniProt P41970 1-407); details: protein: recombinant; tags: N-terminal GST; dsDNA, one strand shown
# T6 sequence: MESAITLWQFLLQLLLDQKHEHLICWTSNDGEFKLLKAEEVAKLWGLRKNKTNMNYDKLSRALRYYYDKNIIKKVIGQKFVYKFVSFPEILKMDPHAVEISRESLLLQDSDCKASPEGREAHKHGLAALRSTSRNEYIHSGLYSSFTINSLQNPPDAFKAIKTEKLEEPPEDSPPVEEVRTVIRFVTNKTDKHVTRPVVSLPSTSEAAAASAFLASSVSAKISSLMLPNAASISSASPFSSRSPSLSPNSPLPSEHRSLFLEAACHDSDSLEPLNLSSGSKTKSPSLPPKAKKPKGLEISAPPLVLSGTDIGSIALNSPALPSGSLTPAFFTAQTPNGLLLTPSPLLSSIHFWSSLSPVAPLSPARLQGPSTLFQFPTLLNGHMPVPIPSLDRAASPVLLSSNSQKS
# Method in brief: as §1
# FEV = target: T7, FEV (Homo sapiens, UniProt Q99581 1-238); details: protein: recombinant; tags: N-terminal GST; dsDNA, one strand shown
# T7 sequence: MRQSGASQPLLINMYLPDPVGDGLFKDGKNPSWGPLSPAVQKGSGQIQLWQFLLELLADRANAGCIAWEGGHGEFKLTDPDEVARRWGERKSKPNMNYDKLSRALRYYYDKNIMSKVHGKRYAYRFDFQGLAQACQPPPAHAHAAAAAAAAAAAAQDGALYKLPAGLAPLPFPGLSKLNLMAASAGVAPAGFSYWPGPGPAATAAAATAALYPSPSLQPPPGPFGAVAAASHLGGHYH
# Method in brief: as §1
# ETV5 = ETV5 (Homo sapiens, UniProt P41161 1-510); details: protein: recombinant; tags: N-terminal GST; dsDNA, one strand shown
# Sequence of ETV5 (P41161 whole entry): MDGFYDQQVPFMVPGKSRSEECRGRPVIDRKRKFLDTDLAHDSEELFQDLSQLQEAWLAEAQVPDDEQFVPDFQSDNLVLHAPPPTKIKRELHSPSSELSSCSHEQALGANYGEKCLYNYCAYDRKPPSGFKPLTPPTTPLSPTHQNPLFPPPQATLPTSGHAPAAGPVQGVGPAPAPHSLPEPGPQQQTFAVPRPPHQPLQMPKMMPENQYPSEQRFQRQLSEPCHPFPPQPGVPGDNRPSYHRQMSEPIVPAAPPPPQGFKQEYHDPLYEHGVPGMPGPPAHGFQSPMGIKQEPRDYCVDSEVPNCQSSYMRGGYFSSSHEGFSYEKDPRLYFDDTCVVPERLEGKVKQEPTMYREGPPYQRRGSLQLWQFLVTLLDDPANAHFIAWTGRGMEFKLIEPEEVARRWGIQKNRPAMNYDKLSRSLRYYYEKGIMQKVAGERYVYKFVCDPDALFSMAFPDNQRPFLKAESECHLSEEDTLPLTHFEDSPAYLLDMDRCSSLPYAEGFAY
# Method in brief: as §1
# HSF1 = HSF1 (Homo sapiens, UniProt Q00613 1-529); details: protein: recombinant; tags: N-terminal GST; chain copies: 3; dsDNA, one strand shown
# Sequence of HSF1 (Q00613 whole entry): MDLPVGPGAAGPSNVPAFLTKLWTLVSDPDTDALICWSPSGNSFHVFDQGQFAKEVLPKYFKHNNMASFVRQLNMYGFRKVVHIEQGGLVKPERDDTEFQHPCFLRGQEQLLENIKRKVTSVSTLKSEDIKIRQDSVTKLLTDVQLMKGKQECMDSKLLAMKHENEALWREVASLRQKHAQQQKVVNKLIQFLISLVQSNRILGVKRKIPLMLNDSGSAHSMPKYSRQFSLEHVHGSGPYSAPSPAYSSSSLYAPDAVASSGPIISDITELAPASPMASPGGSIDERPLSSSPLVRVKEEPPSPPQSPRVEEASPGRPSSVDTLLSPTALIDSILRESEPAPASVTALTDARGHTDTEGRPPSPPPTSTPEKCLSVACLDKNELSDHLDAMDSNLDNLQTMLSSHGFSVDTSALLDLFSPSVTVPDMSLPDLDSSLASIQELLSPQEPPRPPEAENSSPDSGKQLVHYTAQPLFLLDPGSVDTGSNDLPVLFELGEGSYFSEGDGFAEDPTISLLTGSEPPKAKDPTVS
# Method in brief: as §1
# SPIC = target: T8, SPIC (Homo sapiens, UniProt Q8N5J4 1-248); details: protein: recombinant; tags: N-terminal GST; dsDNA, one strand shown
# T8 sequence: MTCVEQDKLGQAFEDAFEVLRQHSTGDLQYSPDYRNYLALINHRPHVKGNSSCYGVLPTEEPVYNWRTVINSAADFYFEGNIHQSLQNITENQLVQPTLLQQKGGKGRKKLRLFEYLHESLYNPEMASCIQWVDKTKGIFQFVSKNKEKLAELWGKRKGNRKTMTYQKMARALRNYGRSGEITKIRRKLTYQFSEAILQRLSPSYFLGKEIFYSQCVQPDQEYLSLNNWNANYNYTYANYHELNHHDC
# Method in brief: as §1
# ELF4 = ELF4 (Homo sapiens, UniProt Q99607 1-663); details: protein: recombinant; tags: N-terminal GST; dsDNA, one strand shown
# Sequence of ELF4 (Q99607 whole entry): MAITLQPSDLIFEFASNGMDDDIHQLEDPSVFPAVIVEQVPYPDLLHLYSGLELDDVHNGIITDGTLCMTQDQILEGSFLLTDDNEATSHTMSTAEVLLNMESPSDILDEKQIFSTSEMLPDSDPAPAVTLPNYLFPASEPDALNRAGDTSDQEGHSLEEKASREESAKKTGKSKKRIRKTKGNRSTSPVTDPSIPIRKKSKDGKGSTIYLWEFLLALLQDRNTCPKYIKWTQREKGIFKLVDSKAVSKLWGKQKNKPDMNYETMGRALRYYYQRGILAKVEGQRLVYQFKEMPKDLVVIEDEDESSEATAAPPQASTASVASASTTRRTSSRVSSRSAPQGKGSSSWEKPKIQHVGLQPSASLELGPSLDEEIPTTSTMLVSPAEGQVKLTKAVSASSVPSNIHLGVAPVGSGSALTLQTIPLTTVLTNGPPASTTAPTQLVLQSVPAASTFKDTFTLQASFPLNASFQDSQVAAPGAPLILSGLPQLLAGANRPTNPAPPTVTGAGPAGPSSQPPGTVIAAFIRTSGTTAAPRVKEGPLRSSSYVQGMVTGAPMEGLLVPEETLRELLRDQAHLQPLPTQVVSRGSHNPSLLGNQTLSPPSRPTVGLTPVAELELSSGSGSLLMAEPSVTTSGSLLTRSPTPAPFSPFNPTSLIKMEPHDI
# Method in brief: as §1
# ELK4 = target: T9, ELK4 (Homo sapiens, UniProt P28324-2 1-405); details: protein: recombinant; tags: N-terminal GST; dsDNA, one strand shown
# T9 sequence: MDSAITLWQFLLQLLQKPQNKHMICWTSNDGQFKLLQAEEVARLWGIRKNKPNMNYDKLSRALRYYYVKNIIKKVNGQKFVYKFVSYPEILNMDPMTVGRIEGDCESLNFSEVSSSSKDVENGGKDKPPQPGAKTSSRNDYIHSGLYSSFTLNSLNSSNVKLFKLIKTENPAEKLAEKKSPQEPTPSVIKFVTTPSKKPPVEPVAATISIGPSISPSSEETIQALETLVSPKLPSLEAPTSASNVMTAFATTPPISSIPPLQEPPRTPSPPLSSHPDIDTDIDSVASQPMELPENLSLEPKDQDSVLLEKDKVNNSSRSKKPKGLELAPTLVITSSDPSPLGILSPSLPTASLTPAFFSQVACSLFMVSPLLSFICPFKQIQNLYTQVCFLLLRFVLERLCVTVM
# Method in brief: as §1
# ETV2 = target: T10, ETV2 (Homo sapiens, UniProt O00321 1-342); details: protein: recombinant; tags: N-terminal GST; dsDNA, one strand shown
# T10 sequence: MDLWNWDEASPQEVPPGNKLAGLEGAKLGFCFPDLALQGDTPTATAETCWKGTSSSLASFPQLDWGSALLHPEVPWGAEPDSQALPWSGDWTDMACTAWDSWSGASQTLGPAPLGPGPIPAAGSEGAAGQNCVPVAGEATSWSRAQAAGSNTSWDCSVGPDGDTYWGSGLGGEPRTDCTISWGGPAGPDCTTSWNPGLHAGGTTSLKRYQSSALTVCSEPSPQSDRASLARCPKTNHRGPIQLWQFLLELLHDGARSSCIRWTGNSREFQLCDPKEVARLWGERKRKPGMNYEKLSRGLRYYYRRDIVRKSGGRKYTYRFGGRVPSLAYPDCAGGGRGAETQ
# Method in brief: as §1
# ELF3 = target: T11, ELF3 (Homo sapiens, UniProt P78545 1-371); details: protein: recombinant; tags: N-terminal GST; dsDNA, one strand shown
# T11 sequence: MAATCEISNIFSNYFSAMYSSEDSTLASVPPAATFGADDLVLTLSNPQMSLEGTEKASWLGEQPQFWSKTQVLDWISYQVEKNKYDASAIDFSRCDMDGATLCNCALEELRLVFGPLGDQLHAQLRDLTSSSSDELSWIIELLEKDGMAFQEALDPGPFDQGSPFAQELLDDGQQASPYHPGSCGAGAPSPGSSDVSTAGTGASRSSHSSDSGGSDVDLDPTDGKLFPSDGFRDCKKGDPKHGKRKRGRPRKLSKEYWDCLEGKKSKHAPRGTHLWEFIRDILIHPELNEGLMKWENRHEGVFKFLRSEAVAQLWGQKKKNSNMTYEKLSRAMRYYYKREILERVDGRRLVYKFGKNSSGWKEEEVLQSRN
# Method in brief: as §1
# ETV1 = ETV1 (Homo sapiens, UniProt P50549 1-477); details: protein: recombinant; tags: N-terminal GST; dsDNA, one strand shown
# Sequence of ETV1 (P50549 whole entry): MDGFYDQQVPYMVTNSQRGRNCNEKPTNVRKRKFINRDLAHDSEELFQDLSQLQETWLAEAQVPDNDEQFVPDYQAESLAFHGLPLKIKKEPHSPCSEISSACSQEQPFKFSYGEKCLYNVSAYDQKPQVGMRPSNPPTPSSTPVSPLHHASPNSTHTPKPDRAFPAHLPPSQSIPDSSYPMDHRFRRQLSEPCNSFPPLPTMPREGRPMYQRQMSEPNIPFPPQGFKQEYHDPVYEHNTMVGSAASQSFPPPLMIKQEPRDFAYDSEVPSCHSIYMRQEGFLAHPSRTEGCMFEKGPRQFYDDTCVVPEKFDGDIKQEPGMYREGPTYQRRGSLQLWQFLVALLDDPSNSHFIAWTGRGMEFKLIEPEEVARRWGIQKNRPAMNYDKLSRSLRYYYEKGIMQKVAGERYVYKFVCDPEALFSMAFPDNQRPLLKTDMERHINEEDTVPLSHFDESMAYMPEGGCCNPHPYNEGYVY
# Method in brief: as §1
sequence,measurement,setting,value
GAAGCA,binding signal,FLI1,"1.23 fold enrichment (6-mer frequency, TF over GST control)"
same,binding signal,ELK1,"1.35 fold enrichment (6-mer frequency, TF over GST control)"
same,binding signal,GABPA,"1.3 fold enrichment (6-mer frequency, TF over GST control)"
same,binding signal,ERG,"1.34 fold enrichment (6-mer frequency, TF over GST control)"
same,binding signal,ELF1,"1.25 fold enrichment (6-mer frequency, TF over GST control)"
same,binding signal,EHF,"1.26 fold enrichment (6-mer frequency, TF over GST control)"
same,binding signal,SPI1,"1.28 fold enrichment (6-mer frequency, TF over GST control)"
same,binding signal,SPIB,"1.25 fold enrichment (6-mer frequency, TF over GST control)"
same,binding signal,ELK3,"1.43 fold enrichment (6-mer frequency, TF over GST control)"
same,binding signal,FEV,"1.29 fold enrichment (6-mer frequency, TF over GST control)"
same,binding signal,ETV5,"1.41 fold enrichment (6-mer frequency, TF over GST control)"
same,binding signal,HSF1,"1.06 fold enrichment (6-mer frequency, TF over GST control)"
same,binding signal,SPIC,"1.19 fold enrichment (6-mer frequency, TF over GST control)"
same,binding signal,ELF4,"1.27 fold enrichment (6-mer frequency, TF over GST control)"
same,binding signal,ELK4,"1.2 fold enrichment (6-mer frequency, TF over GST control)"
same,binding signal,ETV2,"1.37 fold enrichment (6-mer frequency, TF over GST control)"
same,binding signal,ELF3,"1.27 fold enrichment (6-mer frequency, TF over GST control)"
same,binding signal,ETV1,"1.41 fold enrichment (6-mer frequency, TF over GST control)"

# From PMC7862700, “An all-to-all approach to the identification of sequence-specific readers for epigenetic DNA modifications on cytosine”
